Records with an inconclusive call do not appear. Calls of active or inactive are those of the source. The calls were made as follows, unless noted: active = hit-call score of the fitted dose curve at least 0.9, where 1 is the maximum; inactive = score below 0.9.
Assays:
[1] = target: Paired box protein Pax-6 (Homo sapiens) (UniProt P26367); assay: ATG_Pax6_CIS: Attagene CIS-FACTORIAL HepG2 Assay for human Paired Box 6 (PAX6) (AID 2282956); conditions: HepG2 CIS-FACTORIAL PAX6 reporter transcription, RNA readout; actives raise or lower the signal
Paired box protein Pax-6 (Homo sapiens), sequence (P26367 whole entry, looked up): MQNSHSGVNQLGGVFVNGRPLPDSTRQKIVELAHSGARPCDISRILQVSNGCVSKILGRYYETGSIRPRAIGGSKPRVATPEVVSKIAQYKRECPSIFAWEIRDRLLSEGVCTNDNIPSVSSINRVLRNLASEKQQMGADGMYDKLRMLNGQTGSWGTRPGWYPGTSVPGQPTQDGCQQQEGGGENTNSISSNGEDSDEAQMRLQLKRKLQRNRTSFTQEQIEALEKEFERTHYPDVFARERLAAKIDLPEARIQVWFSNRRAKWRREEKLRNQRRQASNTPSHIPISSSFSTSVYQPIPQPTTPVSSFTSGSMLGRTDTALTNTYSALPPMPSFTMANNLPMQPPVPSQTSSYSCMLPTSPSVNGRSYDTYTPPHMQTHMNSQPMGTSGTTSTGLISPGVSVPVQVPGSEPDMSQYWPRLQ
Procedure, shortened: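 Multiplexed cis-reporter HepG2 system; 24 h treatment; reporter mRNA read by RT-PCR/CE fluorescence; bidirectional fit vs DMSO.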

[2] = ATG_PXRE_CIS: Attagene CIS-FACTORIAL HepG2 Assay for human Pregnane X Receptor Element (PXRE) (AID 2282957); conditions: HepG2 Attagene CIS-FACTORIAL PXRE reporter, mRNA; actives raise or lower the signal
Procedure, shortened: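 Cells: HepG2, transiently transfected reporter units under cis promoter control. Exposure: 24 h. Detection: reporter mRNA via RT-PCR/CE fluorescence; bidirectional fitting, DMSO-referenced.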

[3] = ATG_RORE_CIS: Attagene CIS-FACTORIAL HepG2 Assay for human RAR-related Orphan Receptor Element (RORE) (AID 2282959); conditions: HepG2 Attagene cis-factorial RORE reporter, mRNA; actives raise or lower the signal
Procedure, shortened: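 Cells were HepG2 carrying transfected cis-regulated reporter constructs, dosed for 24 hours. Total RNA was reverse-transcribed and reporter cDNA amplified, fluorescently labeled and sized by capillary electrophoresis. Activity was fitted bidirectionally relative to DMSO.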

[4] = ATG_Sox_CIS: Attagene CIS-FACTORIAL HepG2 Assay for human SRY-box transcription factor (SOX) (AID 2282960); conditions: HepG2 Attagene cis-factorial SOX reporter, mRNA; actives raise or lower the signal
Procedure, shortened: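 Transient MRTU transfection of HepG2; 24 h compound incubation; TriZol RNA, oligo(dT) RT, PCR, 6-FAM primer extension, HpaI cut, CE. Bidirectional fit, DMSO = baseline.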

[5] = target: Transcription factor Sp1 (Homo sapiens) (UniProt P08047); assay: ATG_Sp1_CIS: Attagene CIS-FACTORIAL HepG2 Assay for human Specificity Protein 1 (Sp1) (AID 2282961); conditions: HepG2 Sp1 cis-reporter transcription, actives raise or lower the signal
Transcription factor Sp1 (Homo sapiens), sequence (P08047 whole entry, looked up): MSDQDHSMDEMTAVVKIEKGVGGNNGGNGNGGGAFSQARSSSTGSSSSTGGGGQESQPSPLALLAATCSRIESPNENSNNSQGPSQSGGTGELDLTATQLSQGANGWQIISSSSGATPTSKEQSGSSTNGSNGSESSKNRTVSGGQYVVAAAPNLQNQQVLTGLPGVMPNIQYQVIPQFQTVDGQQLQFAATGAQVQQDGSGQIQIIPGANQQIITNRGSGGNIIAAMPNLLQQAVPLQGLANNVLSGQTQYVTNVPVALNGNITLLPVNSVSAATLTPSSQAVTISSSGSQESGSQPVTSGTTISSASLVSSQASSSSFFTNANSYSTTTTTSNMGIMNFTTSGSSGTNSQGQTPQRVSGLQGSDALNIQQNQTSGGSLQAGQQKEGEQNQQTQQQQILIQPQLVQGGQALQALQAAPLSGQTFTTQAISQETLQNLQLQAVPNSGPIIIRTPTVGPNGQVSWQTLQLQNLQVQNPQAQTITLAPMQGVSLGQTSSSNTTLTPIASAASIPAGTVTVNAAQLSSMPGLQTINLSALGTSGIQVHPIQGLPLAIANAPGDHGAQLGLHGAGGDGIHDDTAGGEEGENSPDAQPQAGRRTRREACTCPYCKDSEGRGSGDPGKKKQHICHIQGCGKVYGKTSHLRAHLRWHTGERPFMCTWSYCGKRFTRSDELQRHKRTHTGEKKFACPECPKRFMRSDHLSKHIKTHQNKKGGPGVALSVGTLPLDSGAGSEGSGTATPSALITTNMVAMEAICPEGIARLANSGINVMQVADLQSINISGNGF
Procedure, shortened: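 Endogenous Sp1 activity was gauged in human liver HepG2 cells bearing transfected reporter units under a cis-regulating promoter. After 24 h dosing, reporter mRNA was quantified by RT-PCR with capillary electrophoresis, and activity fitted bidirectionally versus DMSO.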

[6] = ATG_SREBP_CIS: Attagene CIS-FACTORIAL HepG2 Assay for human Sterol Regulatory Element Binding (SREBP) (AID 2282962); conditions: HepG2 Attagene cis-factorial SREBP reporter, mRNA; actives raise or lower the signal
Procedure, shortened: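 mRNA induction of transfected cis-promoter reporters in HepG2 cells, 24 h post-dose. Detection: RT-PCR with 6-FAM-labelled products, HpaI digest, capillary electrophoresis. DMSO served as negative control and baseline.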

[7] = target: Signal transducer and activator of transcription 3 (Homo sapiens) (UniProt P40763); assay: ATG_STAT3_CIS: Attagene CIS-FACTORIAL HepG2 Assay for human Signal Transducer and Activator of Transcription 3 (STAT3) (AID 2282963); conditions: HepG2, Attagene cis-factorial STAT3 reporter transcription; actives raise or lower the signal
Signal transducer and activator of transcription 3 (Homo sapiens), sequence (P40763 whole entry, looked up): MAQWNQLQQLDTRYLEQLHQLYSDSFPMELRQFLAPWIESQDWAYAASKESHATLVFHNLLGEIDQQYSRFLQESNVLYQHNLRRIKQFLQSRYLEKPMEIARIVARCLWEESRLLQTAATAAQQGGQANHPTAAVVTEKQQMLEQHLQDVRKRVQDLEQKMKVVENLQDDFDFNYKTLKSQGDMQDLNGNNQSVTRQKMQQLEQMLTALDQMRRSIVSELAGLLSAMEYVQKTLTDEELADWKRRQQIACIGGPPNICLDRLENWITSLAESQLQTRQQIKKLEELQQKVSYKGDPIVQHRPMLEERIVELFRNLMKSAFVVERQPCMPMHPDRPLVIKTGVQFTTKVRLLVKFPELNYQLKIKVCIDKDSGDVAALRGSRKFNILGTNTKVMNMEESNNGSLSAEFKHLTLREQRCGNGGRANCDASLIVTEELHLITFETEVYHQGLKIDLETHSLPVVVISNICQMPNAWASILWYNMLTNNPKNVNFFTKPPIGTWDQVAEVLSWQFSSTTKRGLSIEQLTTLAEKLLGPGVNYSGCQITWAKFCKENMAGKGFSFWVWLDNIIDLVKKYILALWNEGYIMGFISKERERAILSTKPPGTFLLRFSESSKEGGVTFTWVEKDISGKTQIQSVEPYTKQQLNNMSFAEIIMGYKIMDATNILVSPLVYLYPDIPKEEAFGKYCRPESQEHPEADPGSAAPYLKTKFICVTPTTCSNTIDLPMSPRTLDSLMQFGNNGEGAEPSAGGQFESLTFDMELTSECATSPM
Procedure, shortened: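 HepG2 cells transiently transfected with cis-element-driven multiple reporter transcription units; after 24 h chemical exposure, reporter mRNA measured by RT-PCR, 6-FAM primer-extension labelling, HpaI digestion and capillary electrophoresis. Bidirectional fitting versus DMSO baseline.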

[8] = ATG_TA_CIS: Attagene CIS-FACTORIAL HepG2 Assay for human TA Basal Promoter (AID 2282964); conditions: HepG2 Attagene CIS-factorial TA basal promoter reporter; actives raise or lower the signal
Procedure, shortened: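 Background-control readout: TA basal promoter reporter mRNA, fitted in both directions relative to DMSO. Measured by RT-PCR and capillary electrophoresis 24 hours after treating HepG2 human liver cells transiently carrying multiplexed cis-regulated reporter constructs.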

[9] = ATG_TCF_b_cat_CIS: Attagene CIS-FACTORIAL HepG2 Assay for human T-Cell-Factor with beta-catenin (TCF/b-cat) (AID 2282965); conditions: HepG2 TCF/beta-catenin cis-reporter transcription, actives raise or lower the signal
Procedure, shortened: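 HepG2 cells transiently transfected with multiple cis-promoter-regulated reporter transcription units, so endogenous transcription factor activity is measured. Reporter mRNA read 24 hours after dosing by RT-PCR, fluorescent labelling and capillary electrophoresis; bidirectional fitting against DMSO.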

[10] = ATG_TAL_CIS: Attagene CIS-FACTORIAL HepG2 Assay for human TAL Basal Promoter (AID 2282966); conditions: HepG2 Attagene cis-factorial TAL promoter reporter; actives raise or lower the signal;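 also: background control endpoint measuring basal TAL promoter reporter mRNA not a specific factor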
Procedure, shortened: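 RT-PCR plus capillary electrophoresis quantifies reporter mRNA induction in transiently transfected HepG2 cells after 24 h chemical treatment. DMSO serves as negative control and baseline for bidirectional fitting.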

[11] = ATG_TGFb_CIS: Attagene CIS-FACTORIAL HepG2 Assay for human Transforming Growth Factor (TGF) (AID 2282967); conditions: HepG2 Attagene CIS TGFb reporter, mRNA transcription; actives raise or lower the signal
Procedure, shortened: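 Endogenous TGFB1-linked transcription factor activity read as reporter mRNA via RT-PCR and capillary electrophoresis, 24 h after dosing transiently transfected HepG2 cells. Gain or loss of signal fitted relative to DMSO.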

[12] = ATG_VDRE_CIS: Attagene CIS-FACTORIAL HepG2 Assay for human Vitamin D Receptor Element (VDRE) (AID 2282968); conditions: HepG2 VDRE cis-reporter transcription, actives raise or lower the signal
Procedure, shortened: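 HepG2 cells transiently transfected with cis-element reporter units, dosed 24 h; reporter mRNA measured by RT-PCR, 6-FAM labeling, HpaI digestion and capillary electrophoresis. Activity fitted bidirectionally against DMSO baseline.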

[13] = target: Steroid hormone receptor ERR1 (Homo sapiens) (UniProt P11474); assay: ATG_ERRa_TRANS: Attagene TRANS-FACTORIAL HepG2 Assay for human Estrogen-Related Receptor alpha (ERRa) (AID 2282971; active = hit-call score of the fitted dose curve at least 0.9, where 1 is the maximum); conditions: HepG2 Attagene TRANS reporter, ERRa transactivation
Steroid hormone receptor ERR1 (Homo sapiens), sequence (P11474 whole entry, looked up, the tested form may be a part): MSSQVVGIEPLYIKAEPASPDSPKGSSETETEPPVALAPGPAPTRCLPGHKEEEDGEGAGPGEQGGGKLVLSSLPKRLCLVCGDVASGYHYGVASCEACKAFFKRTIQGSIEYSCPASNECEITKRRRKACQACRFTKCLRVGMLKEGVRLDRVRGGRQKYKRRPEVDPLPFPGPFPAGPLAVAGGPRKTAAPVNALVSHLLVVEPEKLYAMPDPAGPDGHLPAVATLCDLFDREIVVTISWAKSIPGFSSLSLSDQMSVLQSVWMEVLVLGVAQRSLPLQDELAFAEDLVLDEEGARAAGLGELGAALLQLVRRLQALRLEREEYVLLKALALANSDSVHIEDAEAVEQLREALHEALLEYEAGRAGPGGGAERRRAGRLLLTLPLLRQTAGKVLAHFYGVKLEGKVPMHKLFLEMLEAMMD
Procedure, shortened: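 Reporter transcripts from ERRa-Gal4 chimera activity measured in transiently transfected human HepG2 cells 24 hours after dosing, using RT-PCR with 6-FAM primer extension, HpaI digestion and capillary electrophoresis; DMSO is baseline.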

[14] = target: X-box-binding protein 1 (Homo sapiens) (UniProt P17861); assay: ATG_Xbp1_CIS: Attagene CIS-FACTORIAL HepG2 Assay for human X-box Binding Protein 1 (XBP1) (AID 2282972); conditions: HepG2 XBP1 cis-element reporter, Attagene multiplex; actives raise or lower the signal
X-box-binding protein 1 (Homo sapiens), sequence (P17861 whole entry, looked up, the tested form may be a part): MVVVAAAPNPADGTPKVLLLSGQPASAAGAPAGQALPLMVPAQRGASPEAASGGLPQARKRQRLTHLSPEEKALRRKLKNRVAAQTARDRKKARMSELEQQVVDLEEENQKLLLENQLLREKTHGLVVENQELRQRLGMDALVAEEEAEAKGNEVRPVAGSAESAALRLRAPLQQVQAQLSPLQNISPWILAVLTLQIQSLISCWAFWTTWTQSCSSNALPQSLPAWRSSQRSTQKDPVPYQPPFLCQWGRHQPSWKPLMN
Procedure, shortened: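 Fluorescence-labelled cDNA fragments from reporter transcripts, separated by capillary electrophoresis, give the signal. Source: HepG2 cells transfected with promoter-driven reporter units, harvested 24 h post-dose. DMSO served as reference for bidirectional curve fitting.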

[15] = ATG_M_19_TRANS: Attagene TRANS-FACTORIAL HepG2 Assay for M19 Transcription Factor (Internal Marker) (AID 2282974; active = hit-call score of the fitted dose curve at least 0.9, where 1 is the maximum); conditions: HepG2 Attagene TRANS-FACTORIAL M19 internal marker reporter
Procedure, shortened: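 Cells: human HepG2, transiently transfected with multiplexed reporter transcription units. Exposure: 24 h. Detection: RT-PCR of reporter mRNA with capillary electrophoresis. Analysis: gain-of-signal vs DMSO.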

[16] = ATG_GAL4_TRANS: Attagene TRANS-FACTORIAL HepG2 Assay for GAL4 (Internal Marker) (AID 2282976; active = hit-call score of the fitted dose curve at least 0.9, where 1 is the maximum); conditions: HepG2 Attagene TRANS GAL4 internal marker reporter
Procedure, shortened: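 In transfected human HepG2 liver cells dosed 24 h, GAL4 reporter mRNA serves as a baseline marker. Detection by RT-PCR with fluorescent capillary electrophoresis, activity fitted upward relative to DMSO.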

[17] = target: Estrogen-related receptor gamma (Homo sapiens) (UniProt P62508); assay: ATG_ERRg_TRANS: Attagene TRANS-FACTORIAL HepG2 Assay for human Estrogen-Related Receptor gamma (ERRg) (AID 2282977; active = hit-call score of the fitted dose curve at least 0.9, where 1 is the maximum;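 also: hits increase reporter signal over DMSO so potencies reflect activators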); conditions: HepG2 Attagene TRANS reporter, ERRg transactivation
Estrogen-related receptor gamma (Homo sapiens), sequence (P62508 whole entry, looked up, the tested form may be a part): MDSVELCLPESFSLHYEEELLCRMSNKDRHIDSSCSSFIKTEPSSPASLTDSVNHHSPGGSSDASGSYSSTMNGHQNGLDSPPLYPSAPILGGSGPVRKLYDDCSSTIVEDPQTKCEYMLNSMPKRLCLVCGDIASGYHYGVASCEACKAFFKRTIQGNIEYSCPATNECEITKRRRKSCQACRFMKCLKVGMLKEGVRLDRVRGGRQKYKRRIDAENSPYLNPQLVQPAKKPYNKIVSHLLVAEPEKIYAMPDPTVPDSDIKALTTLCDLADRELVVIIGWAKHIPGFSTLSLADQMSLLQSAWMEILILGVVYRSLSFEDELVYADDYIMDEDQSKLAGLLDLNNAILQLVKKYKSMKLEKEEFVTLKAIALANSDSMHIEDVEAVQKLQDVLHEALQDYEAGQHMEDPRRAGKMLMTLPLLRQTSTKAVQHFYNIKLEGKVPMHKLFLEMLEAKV
Procedure, shortened: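 HepG2 cells transiently transfected with multiplexed GAL4-UAS reporter units and chimeric NR-Gal4 constructs were exposed to test chemicals for 24 h. Reporter mRNA was measured by RT-PCR, 6-FAM primer extension, HpaI digestion and capillary electrophoresis; gain-of-signal versus DMSO.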

[18] = target: Nuclear receptor subfamily 1 group I member 3 (Homo sapiens) (UniProt Q14994); assay: ATG_CAR_TRANS: Attagene TRANS-FACTORIAL HepG2 Assay for human Constitutive Androstane Receptor (CAR) (AID 2282969; active = hit-call score of the fitted dose curve at least 0.9, where 1 is the maximum;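 also: activators raise reporter mRNA above DMSO so AC50 marks induction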); conditions: HepG2 Attagene TRANS-FACTORIAL CAR reporter
Nuclear receptor subfamily 1 group I member 3 (Homo sapiens), sequence (Q14994 whole entry, looked up, the tested form may be a part): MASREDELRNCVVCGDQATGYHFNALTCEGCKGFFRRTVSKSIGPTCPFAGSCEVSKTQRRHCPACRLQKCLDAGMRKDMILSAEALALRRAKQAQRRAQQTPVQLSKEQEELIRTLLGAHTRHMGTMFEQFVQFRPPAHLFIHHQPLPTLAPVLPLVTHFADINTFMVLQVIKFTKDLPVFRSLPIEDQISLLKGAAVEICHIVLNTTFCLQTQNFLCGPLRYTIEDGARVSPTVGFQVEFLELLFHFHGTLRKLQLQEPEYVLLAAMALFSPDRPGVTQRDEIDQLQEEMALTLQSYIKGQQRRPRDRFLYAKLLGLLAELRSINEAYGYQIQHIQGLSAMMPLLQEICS
Procedure, shortened: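 HepG2 cells transiently transfected with multiplexed GAL4-UAS reporter units expressing chimeric NR-Gal4 proteins; compound exposure 24 h. Reporter mRNA measured by RT-PCR, 6-FAM labelling, HpaI digestion and capillary electrophoresis; gain-of-signal fitted against DMSO baseline.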

CC1CC(O)CC(C)(C)C1 (stereo not drawn)
outcome [1]: inactive | outcome [2]: inactive | outcome [3]: inactive | outcome [4]: inactive | outcome [5]: inactive | outcome [6]: inactive | outcome [7]: inactive | outcome [8]: inactive | outcome [9]: inactive | outcome [10]: inactive | outcome [11]: inactive | outcome [12]: inactive | outcome [13]: inactive | outcome [14]: inactive | outcome [15]: inactive | outcome [16]: inactive

CC[N+](C)(CC)CC
outcome [1]: inactive | outcome [2]: inactive | outcome [3]: inactive | outcome [4]: inactive | outcome [5]: inactive | outcome [6]: inactive | outcome [7]: inactive | outcome [8]: inactive | outcome [9]: inactive | outcome [10]: inactive | outcome [11]: inactive | outcome [14]: inactive | outcome [15]: inactive | outcome [16]: inactive

CC(=O)OCCCc1ccccc1
outcome [1]: inactive | AC50 [2]: 27.4 µM (active) | outcome [3]: inactive | outcome [4]: inactive | outcome [5]: inactive | outcome [6]: inactive | outcome [7]: inactive | outcome [8]: inactive | outcome [9]: inactive | outcome [10]: inactive | outcome [11]: inactive | outcome [13]: inactive | outcome [14]: inactive | outcome [15]: inactive | outcome [16]: inactive | outcome [17]: inactive

CCCCC(CC)C(=O)OC(C)C (stereo not drawn)
outcome [1]: inactive | outcome [2]: inactive | outcome [3]: inactive | outcome [4]: inactive | outcome [5]: inactive | outcome [6]: inactive | outcome [7]: inactive | outcome [8]: inactive | outcome [9]: inactive | outcome [10]: inactive | outcome [11]: inactive | outcome [12]: inactive | outcome [14]: inactive | outcome [15]: inactive | outcome [16]: inactive

CCCCC(CC)COC(=O)c1ccc(O)cc1 (stereo not drawn)
outcome [1]: inactive | AC50 [2]: 11.1 µM (active) | outcome [3]: inactive | outcome [4]: inactive | outcome [5]: inactive | outcome [6]: inactive | outcome [7]: inactive | outcome [10]: inactive | outcome [11]: inactive | outcome [12]: inactive | outcome [14]: inactive | outcome [16]: inactive

CCCCC(CC)(CO)CO
outcome [1]: inactive | outcome [2]: inactive | outcome [3]: inactive | outcome [4]: inactive | outcome [5]: inactive | outcome [6]: inactive | outcome [7]: inactive | outcome [9]: inactive | outcome [10]: inactive | outcome [11]: inactive | outcome [12]: inactive | outcome [18]: inactive | outcome [14]: inactive | outcome [15]: inactive | outcome [16]: inactive

Cc1cc(=O)oc2cc(N(C)C)ccc12
outcome [1]: inactive | outcome [2]: inactive | outcome [3]: inactive | outcome [4]: inactive | outcome [5]: inactive | AC50 [6]: 100 µM (active) | outcome [7]: inactive | outcome [8]: inactive | outcome [9]: inactive | outcome [10]: inactive | outcome [11]: inactive | outcome [12]: inactive | outcome [14]: inactive | outcome [16]: inactive

CCC(=O)OCCOc1ccccc1
outcome [1]: inactive | outcome [2]: inactive | outcome [3]: inactive | outcome [4]: inactive | outcome [5]: inactive | outcome [6]: inactive | outcome [7]: inactive | outcome [8]: inactive | outcome [9]: inactive | outcome [10]: inactive | outcome [11]: inactive | outcome [12]: inactive | outcome [14]: inactive | outcome [15]: inactive | outcome [16]: inactive

CC(C)(N=C=O)c1cccc(C(C)(C)N=C=O)c1
outcome [1]: inactive | AC50 [2]: 13.1 µM (active) | outcome [3]: inactive | outcome [4]: inactive | outcome [5]: inactive | outcome [6]: inactive | outcome [7]: inactive | outcome [8]: inactive | outcome [9]: inactive | outcome [10]: inactive | outcome [11]: inactive | outcome [12]: inactive | outcome [13]: inactive | outcome [14]: inactive | outcome [16]: inactive | outcome [17]: inactive

From PubChem BioAssay (EPA / NIEHS)
